TEAD-YAP inh – TEAD-YAP interaction inhibition; AID 1259422; HEK-TIYL cells, TEAD-Gal4/YAP UAS-luciferase luminescence; 640,000 tested, 1.4% active; inhibition, % at 9.12 µM; in the data active = inhibition above about 32%
GPR151 ag – activates the human receptor GPR151; AID 1508602; 650,000 tested, 1% active; Q8TDV0; activation, % at 11.2 µM; PathHunter beta-arrestin GPR151 cells, luminescence; in the data active = activation above about 4.9%
MITF inh – inhibitors of human MITF; O75030; AlphaScreen MITF homodimerization, bead proximity signal; inhibition, % at 2.6 µM; 650,000 tested, 0.91% active; AID 1259374; in the data active = inhibition above about 50%
Target sequence (O75030 whole entry, looked up): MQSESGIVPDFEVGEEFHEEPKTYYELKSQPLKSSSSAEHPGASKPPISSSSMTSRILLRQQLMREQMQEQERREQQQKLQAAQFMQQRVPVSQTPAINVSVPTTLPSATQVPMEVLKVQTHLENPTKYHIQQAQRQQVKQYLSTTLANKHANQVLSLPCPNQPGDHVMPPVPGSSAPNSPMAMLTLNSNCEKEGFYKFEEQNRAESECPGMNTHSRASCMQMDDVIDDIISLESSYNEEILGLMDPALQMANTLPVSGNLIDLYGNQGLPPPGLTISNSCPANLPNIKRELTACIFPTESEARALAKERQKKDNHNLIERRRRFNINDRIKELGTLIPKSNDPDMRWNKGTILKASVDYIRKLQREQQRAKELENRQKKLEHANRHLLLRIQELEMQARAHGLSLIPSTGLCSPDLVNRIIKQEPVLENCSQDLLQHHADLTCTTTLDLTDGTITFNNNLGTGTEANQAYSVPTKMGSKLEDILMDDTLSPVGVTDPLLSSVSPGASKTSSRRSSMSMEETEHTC
FBW7 activator – human FBW7 E3 ligase activation, primary screen | AlphaScreen FBW7–phospho-cyclin E peptide binding, activator screen | 650,000 tested, 0.13% active | AID 1259310 | Q969H0 | normalized activity (activation), % at 26.1 µM; in the data active = normalized activity above about 1.9%;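 note: purified mutant Fbw7 with reduced substrate affinity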
MITF inh conf – human MITF inhibition, confirmation | inhibition, % at 2.6 µM | AID 1259372 | 4,700 tested, 16% active | shares compounds with MITF inh | AlphaScreen MITF homodimerization, biotin/His-MITF beads;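 active = inhibition above a cutoff derived from the DMSO control wells, cut at about 28% in these data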;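 note: inhibitors lower the bead chemiluminescence by keeping MITF from dimerizing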
AlphaScreen DR – counter-screen: compounds optically interfering with AlphaScreen | shares compounds with MITF inh | AlphaScreen optical interference counterscreen, cell-free | IC50, µM | 480 tested, 6% active | AID 1259373; call rule not given here
AS interf ctr – optically interferes with AlphaScreen signal; AID 1259376; shares compounds with MITF inh; LysRS AlphaScreen counterscreen, signal interference, triplicate; 4,700 tested, 7.6% active; inhibition, % at 2.6 µM;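 active = inhibition above a cutoff derived from the DMSO control wells, cut at about 30% in these data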
Each line names hits and unclear results; the compound was inactive in the other large screens (follow-up assays come after a bar, where shown). Hits are enriched below; roughly 3.4% of the tested compounds scored in any of these assays.

CCOC(=O)c1c(NC(=O)CN2CCN(CC)CC2)sc2c1CCC2	MITF inh 80.1 | MITF inh conf inactive | AS interf ctr inactive
O=C(N/N=C/c1ccccc1Br)c1ccc(F)cc1	none
CCOc1cc(/C=c2\sc3n(c2=O)C(c2c(OC)ccc4ccccc24)C(C(C)=O)=C(C)N=3)ccc1O (centres undefined)	none
COc1ccc(CN2CCN(CCOCCOc3ccccc3)CC2)c(OC)c1OC	MITF inh 75 | MITF inh conf inactive | AS interf ctr inactive
O=C(CNCc1ccccn1)Nc1ccc([N+](=O)[O-])cc1C(=O)Nc1ccccc1F	MITF inh 75 | MITF inh conf inactive | AS interf ctr inactive
O=C(c1ccccc1)N1CCC(N2CCN(c3ccccc3)CC2)CC1	MITF inh 79 | MITF inh conf inactive | AS interf ctr inactive
COc1ccc(/C=C/C(=O)Nc2ccc(OC(C)C)cc2)cc1	none
COC(=O)c1cccc(C(=O)Oc2ccc(Br)cc2)n1	none
CCOc1ccc(N=C2NC(=O)/C(=C\c3ccc4c(c3)n(C)c(=O)n4C)S2)cc1	none
O=[N+]([O-])c1ccc(S(=O)(=O)N2CCN(C3CCCC3)CC2)cc1	MITF inh 53 | MITF inh conf inactive | AS interf ctr inactive
O=c1nc(SCc2cccc3ccccc23)c2c(n1CCCO)CCCC2	none
N#CC1=C(N)C(C#N)(C#N)C(c2cccc3ccccc23)C2CN(Cc3ccccc3)CC=C12 (centres undefined)	none
C=CCN(c1ccccc1)S(=O)(=O)c1ccc(F)c(C(=O)Nc2ccccc2OCC)c1	none
NC(=O)C1CCN(C(=O)c2cc(-c3ccco3)nc3ccccc23)CC1	MITF inh 97 | MITF inh conf 75 | AlphaScreen DR inactive | AS interf ctr inactive
CCN1CCN(C/C=C/c2ccccc2[N+](=O)[O-])CC1	MITF inh 60.1 | MITF inh conf inactive | AS interf ctr inactive
O=C(Nc1nc2ccc(Br)cc2s1)c1ccccc1Cl	none
O=S(=O)(c1ccc2ccccc2c1)N1CCN(Cc2ccc(F)cc2)CC1	MITF inh 53.8 | MITF inh conf inactive | AS interf ctr inactive
Cc1cc(N=Cc2ccc([N+](=O)[O-])o2)ccc1S(=O)(=O)O	MITF inh 57.8 | MITF inh conf 47.5 | AlphaScreen DR inactive | AS interf ctr inactive
O=C(c1cccs1)N1CCN(c2ccc([N+](=O)[O-])cc2F)CC1	MITF inh 62.2 | MITF inh conf inactive | AS interf ctr inactive
COc1ccc(N2CCN(C(=O)CCCNS(=O)(=O)c3cccs3)CC2)cc1	none
C=CCNCCOc1ccc(C(C)(C)C)cc1C	MITF inh 51 | MITF inh conf inactive | AS interf ctr inactive
COc1ccc(C(=O)N2CCN(Cc3c[nH]c4ccccc34)CC2)cc1	MITF inh 76.5 | MITF inh conf inactive | AS interf ctr inactive
O=C(NCCN1CCOCC1)c1cccc(Cn2ncc3cc(Nc4ccccc4Cl)ccc32)c1	none
COc1ccc(C2=NN(C(=O)c3cccs3)C(c3ccccc3F)C2)cc1OC (centres undefined)	none
COC(=O)CN(c1ccccn1)S(=O)(=O)c1ccccc1	MITF inh 61.4 | MITF inh conf inactive | AS interf ctr inactive
Cc1cc(Nc2ccc(N3CCOCC3)cc2)nc(Nc2ccccn2)n1	none
COc1ccc(CN2CCN(Cc3ccc(OC)c(OC)c3)CC2)c(OC)c1	MITF inh 66 | MITF inh conf inactive | AS interf ctr inactive
CCOc1ccccc1CN1CCc2nnc(C(CC(C)C)NC(=O)COC)n2CC1 (centres undefined)	none
O=C(O)c1ccc(Nc2ccc(Cl)c(C(F)(F)F)c2)c([N+](=O)[O-])c1	none
O=C(Nc1cccnc1)c1cnn2cc(Br)cnc12	none
COc1ccc(S(=O)(=O)N2CCN(Cc3cccc(Br)c3)CC2)cc1	MITF inh 52 | MITF inh conf inactive | AS interf ctr inactive
CN(CCOc1ccccc1)Cc1nc2ccc(Cl)cc2n1CCO	MITF inh 78 | MITF inh conf inactive | AS interf ctr inactive
Cc1cccc(N2CCN(C(=O)c3ccc4c(c3)NC(=O)C(CS(=O)(=O)Cc3c(F)cccc3Cl)N4)CC2)c1C (centres undefined)	none
Cc1ccc2c(c1)C(C)CC(C)(C)N2C(=O)CNCCN1CCOCC1 (centres undefined)	MITF inh 87 | MITF inh conf inactive | AS interf ctr inactive
O=c1oc2ccccc2c(O)c1Cc1cc(Cl)c2cccnc2c1O	none
O=C(O)C1=CC(=C(c2ccc(O)c(C(=O)O)c2)c2ccc(O)c(C(=O)O)c2)C=CC1=O	MITF inh 64 | MITF inh conf 83 | AS interf ctr 50
COc1ccc(-c2cc(C(=O)NCc3cccnc3)no2)cc1	none
CC1(C)CC(=O)C=C(NCCN2CCN(C(=O)Nc3ccc(Cl)c(Cl)c3)CC2)C1	MITF inh 73 | MITF inh conf inactive | AS interf ctr inactive
O=C(O)c1ccc2c(c1)C1C=CCC1C(c1ccc(F)cc1)N2 (centres undefined)	none
COCCNc1c(-c2ccc(OC)cc2)nc2ccc(C)cn12	none
CN(C)CCCNS(=O)(=O)c1ccc2c(c1)OCCO2	MITF inh 63 | MITF inh conf inactive | AS interf ctr inactive
COc1ccc(CN2CCN(Cc3c[nH]c4ccccc34)CC2)c(OC)c1OC	MITF inh 61.6 | MITF inh conf inactive | AS interf ctr inactive
COc1ccc(-c2nnc(SCc3c(C)noc3C)n2C(C)C)cc1	none
CC1=C(C(=O)OCCc2ccccc2)C(c2cc3c(cc2Br)OCO3)NC(=O)N1 (centres undefined)	none
CN1CCCN(Cc2cccc(Oc3ccccc3)c2)CC1	MITF inh 54.8 | MITF inh conf inactive | AS interf ctr inactive
O=C(Nc1cccc(Cl)c1Cl)c1nn2c(C(F)(F)F)cc(-c3ccccc3)nc2c1Br	none
CCC(C)c1ccccc1OCC(=O)Nc1ccc(OC(C)=O)cc1C(=O)O (centres undefined)	none
c1ccc(Nc2nc(-c3csc4ccccc34)nc3c2ncn3C2CCCCC2)cc1	none
COc1ccccc1C(=O)Nc1ccccc1NC(=O)C1(c2cccs2)CCCC1	none
CCCCc1ccc(-c2nc(Nc3cc(Oc4ccc(F)cc4)cc([N+](=O)[O-])c3)c3ccccc3n2)cc1	none
CN1CCN(CCOCCOc2ccc(C(C)(C)C)cc2)CC1	MITF inh 65 | MITF inh conf inactive | AS interf ctr inactive
Cn1c(CN2CCN(Cc3ccccc3)CC2)nc(=O)c2ccccc21	MITF inh 71.4 | MITF inh conf inactive | AS interf ctr inactive
O=C(CCC1CCCC1)N1CCC(N2CCN(c3ccccc3)CC2)CC1	MITF inh 55 | MITF inh conf inactive | AS interf ctr inactive
Cc1cc(Nc2ccc(N3CCOCC3)cc2)nc(Nc2ccncc2)n1	none
CC(=O)N1CCN(C(=O)COc2ccc(Br)cc2)CC1	MITF inh 53 | MITF inh conf inactive | AS interf ctr inactive
CCc1ccc(NC(=O)Cn2nnc(C(=O)OC)c2C(=O)OC)cc1	MITF inh 52 | MITF inh conf inactive | AS interf ctr inactive
Fc1ccccc1-c1cnc2ccc(NCc3cccs3)nn12	MITF inh 53.0 | MITF inh conf inactive | AS interf ctr inactive
Cc1cc(=O)nc2c3ccccc3n(CC(=O)N3CCC4(CC3)OCCO4)n12	none
COc1ccc(CN2CCN(Cc3cccc(Cl)c3)CC2)cc1OC	MITF inh 82.3 | MITF inh conf inactive | AS interf ctr inactive
Cc1ccccc1Cn1cnc2c(cnn2CCNC(=O)CCc2ccccc2)c1=O	none
C=CCNCCOc1cc(C)cc(C(C)C)c1	none
c1ccc(-c2ccc(OCCCCn3cncn3)cc2)cc1	MITF inh 55 | MITF inh conf 37 | AlphaScreen DR inactive | AS interf ctr inactive
